This is a sample that favours compounds with a hit; in the whole collection about 2.2% have one here.
PGC1a acetyl inh: modulators of PGC1a acetylation; inhibition, % at 15.6 µM; U2OS PGC1a acetylation, AlphaScreen anti-acetyl-lysine; with virally co-expressed GCN5 acetyltransferase; 350,000 compounds, 0.17% hits;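 active means every replicate shows inhibition of at least 40%; inconclusive means mean inhibition at least 40% but some replicate below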;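 further: 0% = neutral control wells and 100% = positive control wells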
DENV2 CPE rescue: DENV2-induced cell death inhibition | CPE inhibition, % at 9.99 µM | DENV2-infected cells, cytopathic effect rescue, plate reader | 350,000 compounds, 1.7% hits; in the data active means CPE inhibition above about 20%, passing the limit was not always enough; inconclusive means no clear call, values can overlap the other calls; tested in BHK-21 cells;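 further: 0% = median of neutral control wells and 100% = median of positive control wells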
C2C12 statin: suppressors of simvastatin-induced myotoxicity in C2C12 myotubes. rescue of ATP level, % at 7.49 µM. ATP luminescence, 48 h; scaled: DMSO 0, geranylgeraniol control 100. 330,000 compounds, 0.78% hits;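 active means mean ATP rescue above about 67%, or every replicate alone reaching that limit, limit read from the data, passing the limit was not always enough; inconclusive means no clear call, values can overlap the other calls; inactive means mean under the limit and some replicate under it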;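 further: myotubes were challenged with 10 µM simvastatin during compound exposure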
miR-122 sensor: blocks miR-122 activity in Huh7 sensor cells; 340,000 compounds, 0.3% hits; Huh7 miR-122 Renilla luciferase sensor, 48 h; neutral wells = 0, positive control = 100; activation (reporter increase), % at 12.5 µM;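 active means mean replicate activation score at least 90 and every replicate individually at or above 90; inconclusive means only one of the two criteria met; inactive means neither criterion met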;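 further: higher luciferase means less miR-122 activity so hits act as miR-122 inhibitors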
PvdQ acylase: P. aeruginosa PvdQ acylase inhibition | purified PvdQ acylase, fluorescence plate reader | inhibition, % at 10 µM | 340,000 compounds, 0.063% hits | AID 488965; in the data active means inhibition above about 30%, passing the limit was not always enough; inconclusive means no clear call, values can overlap the other calls;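 further: 0% = vehicle neutral wells and 100% = reference inhibitor wells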
Starred values were filed as active, the others as inactive; u = inconclusive; x = no result shown; + = active, no number; [ ] = another dose, or the depositor's remark.

SMILES	PGC1a acetyl inh	DENV2 CPE rescue	C2C12 statin	miR-122 sensor	PvdQ acylase
CCN1[C@@H]2c3ccc(-c4ccccc4)c(=O)n3C[C@H]1[C@H](CO)[C@H]2C(=O)Nc1ccccc1	x	8	5	-2[16.7 µM]	x
O=c1[nH]nnc2c1sc1nc(N3CCOCC3)c3c(c12)CCCC3	0	-5	x	6	-8
CCOc1cc(C(=O)Nc2ccc(C)cc2C)ccc1OCC(=O)N1CCCCC1	x	x	x	x	8
Cc1cc(C)cc(N(CC(=O)NCc2ccco2)S(=O)(=O)c2c(C)noc2C)c1	5	41*	-1	13	-7
O=C(C[C@@H]1CC[C@H]2[C@@H](COC[C@@H](O)CN2C(=O)Nc2ccc(C(F)(F)F)cc2)O1)NCC1CCCCC1	-7	-3	-43	-2[16.7 µM]	x
CC(C)Cn1c(NCCO)nc2ccccc21	9	x	93*	-7	-12
CN(C)CC(=O)N1[C@@H]2Cn3c(ccc(-c4ccccc4)c3=O)[C@H]1[C@@H](C(=O)N1CCOCC1)[C@@H]2CO	x	10	-11	4[16.7 µM]	x
COCC#Cc1cnc2c(c1)C(=O)N([C@@H](C)CO)C[C@H](C)[C@@H](CN(C)S(=O)(=O)c1cn(C)cn1)O2	4	8	x	x	x
COc1ccccc1-c1ccc([C@@H]2[C@H](CO)N3CCCCN(Cc4ccncc4)C[C@@H]23)cc1	1	-3	-19	13[16.7 µM]	x
O=[N+]([O-])c1ccc(C(O)CC(O)CSc2nc(-c3ccccc3)c(-c3ccccc3)o2)cc1 (stereo not given)	-3	9	x	x	x
O=C(C[C@@H]1CC[C@H]2[C@@H](COC[C@@H](O)CN2CC2CCOCC2)O1)N1CCOCC1	-6	-2	2	-1[16.7 µM]	x
COc1ccc2c3c([nH]c2c1)[C@H](CO)N(S(C)(=O)=O)CC31CCN(CC2CCCC2)CC1	-1	28*	x	x	x
O=S(=O)(c1ccc(F)cc1)N1CCN(CC(O)COCc2ccccc2)CC1 (stereo not given)	x	15	6	x	4
C=CCn1c(SCC(=O)NC(N)=O)nnc1-c1cc2c(s1)CCC(CC)C2 (stereo not given)	x	21*	x	x	8
CCCCNC(=O)c1cc2nc3c(c(C(F)(F)F)n2n1)CCc1ccccc1-3	4	x	76*	-6	-7
CCOC(=O)c1c(C)c(C(=O)N2CCN(c3ccccc3)CC2)c(C)n1C	3	1	-1	5	-11
O=C(NC[C@H]1N[C@H](CO)[C@@H]1c1ccc(C2=CCCCC2)cc1)c1ccc(F)cc1	-28	44*	-38	-7[16.7 µM]	x
N#Cc1ccccc1S(=O)(=O)N1CCN(CC(=O)NC(=O)NC2CCCCC2)CC1	x	-4	x	x	6
CCCNC(=O)N[C@H]1CC[C@@H](CCn2cc(-c3cccc(F)c3)nn2)O[C@H]1CO	-7	56*	1	x	x
C[C@@H]1CN([C@H](C)CO)C(=O)c2cc(-c3ccccc3F)cnc2O[C@@H]1CN(C)C(=O)c1cnccn1	1	2	-8	-7[16.7 µM]	x
O=C(Nc1ccc(F)cc1)Nc1ccc2c(c1)[C@H]1C[C@H](CC(=O)N3CCCCC3)O[C@@H](CO)[C@H]1O2	-1	21*	1	1[16.7 µM]	x
O=C(C[C@@H]1CC[C@@H]2[C@H](COC[C@H](O)CN2Cc2cc(F)cc(F)c2)O1)NCc1cccc(F)c1	0	22*	10	9[16.7 µM]	x
Cc1nn2c(C)c(C(=O)Nc3ccccc3)cnc2c1-c1ccccc1	-6	42*	21	x	-16
Cc1ccccc1S(=O)(=O)N1CC(=O)N2[C@H](CO)[C@H](c3ccc(C#Cc4ccccc4)cc3)[C@H]2C1	-12	24*	x	x	x
CN1C(=O)c2cc(NC(=O)C3CCC3)ccc2OC[C@@H]2O[C@H](CC(=O)NCCc3ccncc3)CC[C@H]21	-3	1	x	x	x
SMILES	PGC1a acetyl inh	DENV2 CPE rescue	C2C12 statin	miR-122 sensor	PvdQ acylase
OC[C@H]1[C@@H](c2ccc(-c3ccc(F)cc3)cc2)[C@@H]2CN(Cc3ccccn3)CCCCN12	-4	29*	x	5[16.7 µM]	x
O=C(C[C@@H]1CC[C@H]2[C@@H](COC[C@@H](O)CN2C(=O)c2ccncc2)O1)NCc1ccc(-c2ccccc2)cc1	8	+	-3	43[16.7 µM]	x
O=C(Nc1cccs1)NC1CCCC1	2	x	109*	6	-2
O=C(Nc1ccccc1F)N1[C@@H]2CNC[C@H]1C2c1ccc(-c2ccccc2)cc1 (stereo not given in full)	-8	-4	x	x	x
COc1ccc(-n2nc(C#N)c(Cl)cc2=O)cc1	90*	1	x	-17	-14
Cn1nccc1C(=O)Nn1cnnc1	0	x	118*	-11	1
O=C(NC1CCC1)[C@H]1[C@H](CO)[C@H]2Cn3c(ccc(-c4cncnc4)c3=O)[C@@H]1N2CCc1ccccc1	x	0	-9	-4[16.7 µM]	x
O=C1C2C3C=CC(C4CC34)C2C(=O)N1Cc1ccco1 (stereo not given)	x	6	0	-5	41*
CSc1nsc(SC)c1NC(=O)N1CCCCC1	-8	x	x	1	12
COc1ccc(Nc2c(-c3cccc(OC)c3)nc3nc(C)cc(C)n23)cc1	x	7	x	x	x
COC(=O)c1ccc(COn2c(=O)c(C)[n+]([O-])c3ccccc32)cc1	4	x	2	-10	6
CCOC(=O)N1CCN(c2ncnc3c2oc2nc(C(C)C)c4c(c23)CCC4)CC1	x	x	5	207*	-9
CN(C)CC(=O)N1CC[C@@H]2[C@H]1c1cc(-c3ccccc3F)ccc1N(C)[C@@H]2CO	0	49*	-9	3[16.7 µM]	x
CC(=O)N(C)C[C@H]1OCc2ccccc2-c2c(n(C)c3ccccc23)C(=O)N([C@H](C)CO)C[C@H]1C	-2	34*	-11	x	x
Cc1nc(N(C)C)c2sc(=S)n(C)c2n1	6	38*	-11	-6	-4
CCOc1cc(/C=N/NC(=O)C(N)=O)cc(Br)c1O	x	6	x	x	4

Bioassay records: PubChem BioAssay, Broad Institute
